A short description of experiment [1]: binders of probe aFSTL3 on microarray, primary screen, stem cell growth factor project, biochemical, small-molecule microarray, fluorescence 635/667 (AID 1064).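 Also: measures binding of the biotinylated anti-FSTL3 antibody to printed compounds.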 The conditions noted are these: higher = more signal.
A short description of experiment [2]: binders from COS7 lysate, DM2A8 probe, primary screen, torsin A project, cell lysate, small-molecule microarray, fluorescence 635/667 (AID 1065). The conditions noted are these: higher = more signal, COS7 lysate expressing mutant human TOR1A.
The nature of experiment [3]: binders of probe aFGF2 on microarray, primary screen, stem cell growth factor project, biochemical, small-molecule microarray, fluorescence 635/667 (AID 1067).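 Also: measures binding of biotinylated aFGF2 protein to printed compounds on slides; z-score merges feature fluorescence and signal-to-noise across triplicate slides.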 Particulars: higher = more signal.
The nature of experiment [4]: binders of probe aFGF10 on microarray, primary screen, stem cell growth factor project, biochemical, small-molecule microarray, fluorescence 635/667 (AID 1071).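 Also: score merges 667 nm spot intensity and signal to noise from triplicate slides.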 The conditions noted are these: higher = more signal.
Experiment [5] addresses Neurogenic locus notch homolog protein 2 (Homo sapiens) (UniProt Q04721). The experiment is described as follows: Notch2 binders on small-molecule microarrays, primary screen, biochemical, small-molecule microarray, 635 nm fluorescence, stem cell growth factors (AID 1073). The conditions noted are these: Notch2 binding, higher = more signal.
Experiment [6] addresses Pro-neuregulin-1, membrane-bound isoform (Homo sapiens) (UniProt Q02297). Briefly: NRG1 binders on small-molecule microarrays, primary screen, psychiatric disease protein project, biochemical, small-molecule microarray, fluorescence 635/667 (AID 1075).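 Also: score combines 667 nm spot fluorescence with signal to noise.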 The conditions noted are these: NRG1 binding, 635 nm fluorescence, higher = more signal.
The subject of experiment [7] is Neuregulin-1 EGF-like domain. The experiment is described as follows: binders of neuregulin-1 EGF-like domain, primary screen, biochemical, small-molecule microarray, 635 nm fluorescence (AID 1081).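 Also: binding of the protein to compounds printed on small-molecule microarray slides.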 Particulars: small-molecule microarray binding, higher = more signal.
Experiment [8] in a line: FRG1 promoter luciferase signal modulators, primary screen, FRG1 inhibition for FSHD, cell-based, C2C12 myotubes, firefly/Renilla luciferase, luminescence (AID 1084). The conditions noted are these: higher = more signal, called active from +8 up or from −8 down.
Experiment [9] can be described thus: binders of probe aFST on microarray, primary screen, stem cell growth factor project, biochemical, small-molecule microarray, fluorescence 635/667 (AID 1086).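 Also: score merges 667 nm fluorescence with signal-to-noise of each printed compound spot.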 The conditions noted are these: higher = more signal.
A short description of experiment [10]: binders of probe aHhip on microarray, primary screen, stem cell growth factor project, biochemical, small-molecule microarray, fluorescence 635/667 (AID 1087).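 Also: score merges spot fluorescence at 667nm with spot signal to noise ratio.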 The conditions noted are these: higher = more signal.
Experiment [11] concerns PRMT1 (protein arginine N-methyltransferase 1). The experiment is described as follows: PRMT1 binders on small-molecule microarrays, primary screen, biochemical, small-molecule microarray, 635 nm fluorescence (AID 1088).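 Also: binding of Prmt1 protein to compounds spotted on small-molecule microarray slides.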 Particulars: small-molecule microarray binding, higher = more signal.
A short description of experiment [12]: yeast growth modulation, basal conditions, primary screen, YJM789 clinical isolate, OD600, 24 h (AID 1089).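 Also: growth of clinical yeast isolate S. cerevisiae YJM 789 seeded 1000 cells per well; test concentration not given here.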 The conditions noted are these: S. cerevisiae YJM789 growth, higher = more signal, called active from +8 up or from −8 down.
The nature of experiment [13]: fission yeast growth modulation, primary screen, strain 972, OD600, 24 h, no modulator (AID 1090).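 Also: basal condition with compound alone and no growth modifier present; test concentration not given here.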 Particulars: S. pombe 972 growth, higher = more signal, called active from +8 up or from −8 down.
A short description of experiment [14]: S. cerevisiae growth modulation with rapamycin, primary screen, strain BY4716, OD600, 96 h (AID 1091). Also: test concentration not given here. The conditions noted are these: higher = more signal, called active from +8 up or from −8 down.
The target in experiment [15] is Torsin-1A-interacting protein 2 (Homo sapiens) (UniProt Q8NFQ8). The experiment is described as follows: LULL1 binders on small-molecule microarray, primary screen, cell lysate, human LULL1 lysate, 635/667 nm fluorescence (AID 1092).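 Also: probe is lysate of COS7 cells overexpressing human LULL1; score merges per-feature 667 nm fluorescence with signal-to-noise.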 The conditions noted are these: hLULL1 lysate binding, 635 nm fluorescence, higher = more signal.
Sequence of Torsin-1A-interacting protein 2 (Homo sapiens) (Q8NFQ8 whole entry, looked up): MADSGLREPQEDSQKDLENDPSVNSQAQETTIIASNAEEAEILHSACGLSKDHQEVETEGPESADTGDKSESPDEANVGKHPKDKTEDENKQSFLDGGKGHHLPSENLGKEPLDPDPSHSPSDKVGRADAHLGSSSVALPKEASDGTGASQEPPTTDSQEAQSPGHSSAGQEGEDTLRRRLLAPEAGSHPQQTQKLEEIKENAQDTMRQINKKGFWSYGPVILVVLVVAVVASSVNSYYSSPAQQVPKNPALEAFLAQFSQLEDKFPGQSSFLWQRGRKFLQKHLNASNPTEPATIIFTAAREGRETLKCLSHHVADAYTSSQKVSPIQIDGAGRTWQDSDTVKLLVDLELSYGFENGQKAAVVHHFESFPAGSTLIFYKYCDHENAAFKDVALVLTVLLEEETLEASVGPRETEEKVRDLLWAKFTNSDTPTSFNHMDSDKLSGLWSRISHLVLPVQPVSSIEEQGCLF
A short description of experiment [16]: E. coli growth modulation, two-sided OD650, primary screen, E. coli filamentation project, strain DRC41, 24 h (AID 1093).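 Also: MC1000 strain lacking acrAB efflux and sulA so SOS filamentation is blocked; test concentration not given here.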 The conditions noted are these: OD650, 24 h, higher = more signal, called active from +8 up or from −8 down.
Experiment [17] in a line: small-molecule microarray binders of probe aLefty2, primary screen, biochemical, biotinylated probe, 635/667 nm fluorescence (AID 1094).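 Also: score merges spot fluorescence near 667 nm with spot signal-to-noise ratio.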 Particulars: higher = more signal.
Experiment [18] has as its system Noggin (protein binding on small-molecule microarray). The experiment is described as follows: Noggin binders on small-molecule microarray, primary screen, biochemical, 635/667 nm fluorescence (AID 1095).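 Also: score merges 667 nm feature fluorescence with signal to noise over triplicate slides.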 Particulars: 635 nm fluorescence, higher = more signal.
Experiment [19] has as its target Neurogenic locus notch homolog protein 3 (Homo sapiens) (UniProt Q9UM47). Briefly: NOTCH3 binders on small-molecule microarray, primary screen, biochemical, 635/667 nm fluorescence (AID 1096). The conditions noted are these: NOTCH3 binding, 635 nm fluorescence, higher = more signal.
Experiment [20] in a line: small-molecule microarray binders of probe aEGFR, primary screen, biochemical, biotinylated probe, 635/667 nm fluorescence (AID 1097).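 Also: probe is a biotinylated anti-EGFR antibody binding compounds printed on slides; score combines fluorescence near 667 nm and signal to noise of each spot.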 Particulars: higher = more signal.

Each structure is given as a SMILES string. Calls of active or inactive are those of the source.

The record followed here is PubChem BioAssay.

Sequence of Neurogenic locus notch homolog protein 2 (Homo sapiens) (Q04721 whole entry, looked up, canonical isoform): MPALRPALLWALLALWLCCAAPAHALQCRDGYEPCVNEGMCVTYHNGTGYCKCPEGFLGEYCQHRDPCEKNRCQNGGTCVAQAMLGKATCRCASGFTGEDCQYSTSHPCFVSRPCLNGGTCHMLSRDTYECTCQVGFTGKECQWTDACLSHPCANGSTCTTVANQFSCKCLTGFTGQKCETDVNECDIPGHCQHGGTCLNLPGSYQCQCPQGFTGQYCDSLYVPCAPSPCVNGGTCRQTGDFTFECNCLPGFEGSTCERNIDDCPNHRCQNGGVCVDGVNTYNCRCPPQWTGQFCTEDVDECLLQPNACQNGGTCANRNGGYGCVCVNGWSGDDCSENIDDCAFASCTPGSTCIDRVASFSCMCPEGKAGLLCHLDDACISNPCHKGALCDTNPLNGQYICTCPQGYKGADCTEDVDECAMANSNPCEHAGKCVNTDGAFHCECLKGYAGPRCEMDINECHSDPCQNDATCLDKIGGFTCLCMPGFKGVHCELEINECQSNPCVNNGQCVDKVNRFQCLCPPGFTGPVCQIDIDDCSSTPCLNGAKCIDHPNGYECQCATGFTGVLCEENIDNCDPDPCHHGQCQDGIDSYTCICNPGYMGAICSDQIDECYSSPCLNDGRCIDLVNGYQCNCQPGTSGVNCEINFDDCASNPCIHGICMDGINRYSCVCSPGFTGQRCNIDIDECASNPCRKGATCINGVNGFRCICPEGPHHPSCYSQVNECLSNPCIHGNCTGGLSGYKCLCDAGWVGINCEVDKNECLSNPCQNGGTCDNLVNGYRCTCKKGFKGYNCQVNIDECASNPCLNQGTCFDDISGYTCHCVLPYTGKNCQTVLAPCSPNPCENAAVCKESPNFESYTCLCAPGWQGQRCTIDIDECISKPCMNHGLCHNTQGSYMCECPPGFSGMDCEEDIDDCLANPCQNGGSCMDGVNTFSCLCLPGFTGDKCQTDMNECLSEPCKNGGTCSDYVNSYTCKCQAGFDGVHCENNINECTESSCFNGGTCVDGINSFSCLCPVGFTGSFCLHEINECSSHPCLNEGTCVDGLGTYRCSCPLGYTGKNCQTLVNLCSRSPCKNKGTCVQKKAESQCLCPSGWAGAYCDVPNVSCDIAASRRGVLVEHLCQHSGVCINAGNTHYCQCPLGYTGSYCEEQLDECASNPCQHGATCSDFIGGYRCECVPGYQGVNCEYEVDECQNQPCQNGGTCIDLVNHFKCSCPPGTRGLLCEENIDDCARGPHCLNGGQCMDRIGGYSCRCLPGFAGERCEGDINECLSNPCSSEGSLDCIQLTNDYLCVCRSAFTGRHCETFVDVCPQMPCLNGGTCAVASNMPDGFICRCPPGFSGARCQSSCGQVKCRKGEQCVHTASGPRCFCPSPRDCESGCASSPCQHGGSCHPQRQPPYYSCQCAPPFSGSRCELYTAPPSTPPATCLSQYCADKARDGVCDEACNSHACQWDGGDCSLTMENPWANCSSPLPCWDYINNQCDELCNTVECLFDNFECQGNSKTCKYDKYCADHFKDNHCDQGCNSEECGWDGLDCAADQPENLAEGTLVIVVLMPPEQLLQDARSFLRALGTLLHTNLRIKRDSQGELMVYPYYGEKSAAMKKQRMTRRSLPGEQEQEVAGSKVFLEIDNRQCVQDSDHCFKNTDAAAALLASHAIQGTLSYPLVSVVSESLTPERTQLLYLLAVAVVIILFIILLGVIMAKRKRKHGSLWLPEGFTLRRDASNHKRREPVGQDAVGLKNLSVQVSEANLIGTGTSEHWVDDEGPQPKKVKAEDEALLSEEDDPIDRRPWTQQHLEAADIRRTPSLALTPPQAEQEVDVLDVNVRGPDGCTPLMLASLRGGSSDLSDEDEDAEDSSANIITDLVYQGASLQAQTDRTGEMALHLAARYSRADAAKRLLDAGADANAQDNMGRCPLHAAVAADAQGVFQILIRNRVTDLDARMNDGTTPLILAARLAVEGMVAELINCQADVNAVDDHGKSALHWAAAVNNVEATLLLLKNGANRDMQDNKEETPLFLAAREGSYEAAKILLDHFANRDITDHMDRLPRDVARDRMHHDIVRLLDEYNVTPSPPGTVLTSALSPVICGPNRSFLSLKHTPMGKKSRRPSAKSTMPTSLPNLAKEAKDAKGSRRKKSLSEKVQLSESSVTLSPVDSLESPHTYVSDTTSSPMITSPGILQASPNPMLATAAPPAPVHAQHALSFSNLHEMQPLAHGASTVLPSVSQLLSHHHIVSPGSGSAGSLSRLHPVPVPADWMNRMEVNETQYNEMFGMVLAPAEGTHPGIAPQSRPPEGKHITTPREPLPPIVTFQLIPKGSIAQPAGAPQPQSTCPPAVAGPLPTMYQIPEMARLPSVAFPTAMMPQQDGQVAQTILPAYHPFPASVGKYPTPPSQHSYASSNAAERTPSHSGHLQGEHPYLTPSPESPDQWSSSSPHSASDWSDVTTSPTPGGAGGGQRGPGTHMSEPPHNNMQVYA
Sequence of Pro-neuregulin-1, membrane-bound isoform (Homo sapiens) (Q02297 whole entry, looked up, the tested form may be a part, canonical isoform): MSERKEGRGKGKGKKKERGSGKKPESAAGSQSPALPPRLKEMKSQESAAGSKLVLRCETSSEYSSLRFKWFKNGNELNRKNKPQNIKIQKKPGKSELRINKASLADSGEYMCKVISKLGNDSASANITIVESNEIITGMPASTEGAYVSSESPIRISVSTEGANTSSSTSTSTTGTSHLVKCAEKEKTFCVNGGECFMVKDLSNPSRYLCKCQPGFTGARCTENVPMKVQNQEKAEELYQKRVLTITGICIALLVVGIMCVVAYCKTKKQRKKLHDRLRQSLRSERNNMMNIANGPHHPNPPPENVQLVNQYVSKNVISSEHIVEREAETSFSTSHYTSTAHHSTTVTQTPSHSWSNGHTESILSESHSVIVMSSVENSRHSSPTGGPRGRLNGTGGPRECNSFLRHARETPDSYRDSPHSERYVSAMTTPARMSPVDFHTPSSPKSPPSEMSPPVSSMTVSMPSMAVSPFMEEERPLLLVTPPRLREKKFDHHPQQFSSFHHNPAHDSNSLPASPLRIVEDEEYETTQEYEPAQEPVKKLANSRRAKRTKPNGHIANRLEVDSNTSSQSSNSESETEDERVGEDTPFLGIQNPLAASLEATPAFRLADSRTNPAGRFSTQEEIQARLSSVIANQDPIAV

On to `C=CCNC(=O)[C@@H]1[C@H]2C(=O)O[C@H](c3ccccc3)[C@H](c3ccccc3)N2[C@H](c2ccc(O)cc2)[C@@]12C(=O)Nc1ccc(C#Cc3ccc(OC)cc3)cc12`, for which the composite z-score is -0.112 in [1]; 0.712 in experiment [2]; 0.0356 in experiment [3]; 0.69 in experiment [4]; 1.46 in [5]; 0.489 in experiment [6]. Also, the composite z-score in [7] is 1.16; in experiment [9], 0.496; in experiment [10], -0.0672; in experiment [11] it was 1.54; in experiment [15], 1.96; in experiment [17], 0.0005. The composite z-score is 0.436 in experiment [18], 1.14 in [19] and -0.0019 in experiment [20]. Further, the z-score in experiment [8] was 0.606 (inactive); in [12], -0.147 (inactive); in [13], -1.67 (inactive); in experiment [14], 2.97 (inactive); in [16] it was 2.8 (inactive).

On to `CCCCCCC#C[Si](O[C@H](c1ccccc1)c1cn(Cc2ccccc2)nn1)(C(C)C)C(C)C`, for which the composite z-score in experiment [1] is -0.331; in [2], -0.0435; in experiment [3] it was 0.0339; in experiment [4], 0.388; in [5], 0.433; in experiment [6], -0.0854. Moreover, the composite z-score in experiment [7] is -0.0419; in experiment [9], 0.129; in experiment [10] it was 0.243; in experiment [11], 0.63; in experiment [15], 0.468; in [17] it was -0.0153. The results for the composite z-score in [18], in experiment [19] and in experiment [20] were 0.977, 0.6 and 0.0334, respectively. For the same compound, the z-score was -0.494 (inactive) in [8]; -0.501 (inactive) in [12]; -1.19 (inactive) in experiment [13]; -0.287 (inactive) in experiment [14]; 2.25 (inactive) in experiment [16].

On to `O=C1c2ccccc2[C@@]2(Cc3ccccc3N(CC(F)(F)F)C2=O)[C@H](c2ccc(CO)cc2)N1Cc1ccccc1C(F)(F)F`, for which the composite z-score in experiment [1] was 0.886; in experiment [2], -0.752; in experiment [3] it was -0.131; in experiment [4], -0.597; in experiment [5] it was -1.34; in experiment [6], -0.61. The composite z-score in [7] was -1.2; in [9], -0.596; in experiment [10], -0.191; in [11] it was 0.52; in experiment [15], 0.394; in experiment [17], -0.0412. Further, the composite z-score in [18] was -1.51; in experiment [19], -1.18; in experiment [20], -0.26. The z-score in [8] is -0.435 (inactive); in [12], -0.84 (inactive); in experiment [13], -1.25 (inactive); in [14] it was -1.12 (inactive); in [16], 0.886 (inactive).

On to `CC(C)N1C(=O)c2ccccc2[C@@H](C(=O)NCc2ccccc2)[C@@H]1c1ccc(CO)cc1`, for which the composite z-score was -0.0604 in [1]; 0.317 in experiment [2]; -0.0806 in experiment [3]; -0.723 in experiment [4]; -0.423 in experiment [5]; 0.844 in experiment [6]. Also, the composite z-score in experiment [7] is 1.15; in [9], -0.0768; in [10], -0.141; in [11], -0.238; in experiment [15], 0.979; in experiment [17], -0.109. Besides, the composite z-score was -0.608 in experiment [18], -0.904 in [19] and -0.273 in [20]. The z-score was -0.331 (inactive) in [8]; 0.582 (inactive) in [12]; -0.579 (inactive) in experiment [13]; 1.31 (inactive) in experiment [14]; 0.846 (inactive) in experiment [16].

Take `COCCCNC(=O)[C@@]1(Cc2ccccc2)N=C(c2ccc(OCCCO)cc2)O[C@H]1c1ccccc1N=[N+]=[N-]`: the composite z-score in experiment [1] was determined as 1.38; in [2] it was 0.768; in experiment [3] it was 0.269; in experiment [4], 0.727; in experiment [5], 1.14; in experiment [6] it was 0.276. In addition, the composite z-score in [7] is 1.13; in experiment [9], 0.836; in [10], -0.121; in [11], 0.85; in experiment [15], 2.47; in experiment [17] it was 0.612. Moreover, the composite z-score in experiment [18] was 1.89; in experiment [19] it was 0.773; in [20], 0.247. The z-score in [8] is -1.37 (inactive); in [12] it was 0.448 (inactive); in experiment [13], -0.051 (inactive); in [14] it was 2.71 (inactive); in [16] it was 1.59 (inactive).
